Our source for the Potency and outcome values is PubChem BioAssay (NCATS).

Each structure is given as a SMILES string. “And” between values parts separate entries of the source, which are not always exact repeats. Equal values may be shown once. Inconclusive results are not listed. The source made the active and inactive calls. Calls come from the whole dose curve; as a rule, active = well fitted curve in the direction sought with a large enough effect; inconclusive = small, poorly fitted or top-dose-only effect, or another doubt; inactive = no such curve, though single readings can be large; an effect the other way counts as inactive or inconclusive.

Assay [1] deals with Zika virus NS2B-NS3 protease. Nature of the assay: Primary screen GU AMC qHTS for Zika virus inhibitors (AID 1347154). Note: nearly all actives have a fitted effect of over 70% in size. Note: potency is the fitted concentration of half-maximal effect. Summed up: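 Unlinked Zika NS2B hydrophilic domain/NS3 protease domain noncovalent complex (25 nM final) in 10 mM Tris-HCl pH 8.0, 0.01% Tween 20, with AMC peptide substrate. Fluorescence (ex 340, em 450 nm) change over 15 min, room temperature; percent inhibition fitted to 4-parameter Hill equation.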
(In general: Quantitative high-throughput screening tests each substance at several concentrations.)

Assay [2] is described as follows: qHTS to identify inhibitors of the type 1 interferon - major histocompatibility complex class I in skeletal muscle: primary screen against the NCATS LOPAC collection (AID 1347405).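 Note: lytic HiBiT luminescence reporting HLA-B protein level.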 Summed up: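 Cells: C25cl48 human myoblasts, HiBiT-tagged HLA-B*08:01, stimulated with IFN-beta 4.0 ng/ml. Compounds are titrated 1:4.3 over 7 points from 46 uM final and incubated 24 hrs; endogenous MHC class I is quantified by HiBiT lytic luminescence.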

Assay [3] can be described thus: qHTS to identify inhibitors of the type 1 interferon - major histocompatibility complex class I in skeletal muscle: primary screen against the NCATS Pharmaceutical Collection (AID 1347407).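 Note: luminescence of HiBiT knocked into endogenous HLA-B as interferon-induced MHC class I level.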 Summed up:
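A qHTS format is used: 8-point, 1:5 compound series with 46 uM top final concentration, applied alongside 4 ng/ml IFN-beta to HLA-B*08:01-HiBiT knock-in myoblasts. Luminescence is measured after 24 h treatment.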

The nature of assay [4]: qHTS for inhibitors of adenylyl cyclases using a fission yeast platform: a pilot screen against the NCATS LOPAC library (AID 1347410). The method in brief:
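Inhibition of GNAS-stimulated AC9 activity in S. pombe was inferred from derepression of a PKA-repressed fbp1-GFP reporter, measured as cytometric fluorescence after 18 h at 30C with compounds at up to 57 µM.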

For assay [5], the target named is Protein phosphatase 1D (Homo sapiens) (UniProt O15297). The assay can be described thus: Rhodamine-PBP qHTS Assay for Modulators of WT P53-Induced Phosphatase 1 (WIP1) (AID 1347425). The method in brief: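 The read-out is the change in Rhodamine-PBP fluorescence (f1 - f0, ex 525/em 598 nm) as Pi is released, read each minute for 11 min. Final reaction: 5 nM WIP1, 10 uM phosphopeptide VEPPL-pS-QETFS, 10 uM Rh-PBP, 50 mM Tris-HCl pH 7.5, 30 mM MgCl2. Compound was preincubated with enzyme for 1 hour at room temperature.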
Sequence of Protein phosphatase 1D (Homo sapiens) (O15297 whole entry, looked up): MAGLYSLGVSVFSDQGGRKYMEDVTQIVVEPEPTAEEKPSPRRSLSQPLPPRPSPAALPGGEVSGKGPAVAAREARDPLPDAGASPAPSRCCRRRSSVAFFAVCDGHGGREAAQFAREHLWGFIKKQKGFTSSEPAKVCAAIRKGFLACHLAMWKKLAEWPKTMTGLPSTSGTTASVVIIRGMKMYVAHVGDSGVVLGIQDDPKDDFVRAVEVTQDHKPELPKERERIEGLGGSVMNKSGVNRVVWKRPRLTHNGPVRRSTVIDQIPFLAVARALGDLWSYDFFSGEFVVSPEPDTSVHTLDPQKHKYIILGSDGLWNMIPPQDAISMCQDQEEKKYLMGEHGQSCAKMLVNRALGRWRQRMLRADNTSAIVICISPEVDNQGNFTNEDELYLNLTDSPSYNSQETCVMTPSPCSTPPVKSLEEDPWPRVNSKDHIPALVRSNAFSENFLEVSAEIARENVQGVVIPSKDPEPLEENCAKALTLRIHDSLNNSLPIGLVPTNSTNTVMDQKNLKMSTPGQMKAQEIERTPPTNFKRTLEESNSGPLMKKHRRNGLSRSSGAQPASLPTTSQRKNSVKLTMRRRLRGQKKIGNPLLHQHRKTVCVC

Assay [6] in a line: Validation qHTS assay for inhibitors of Activation Induced Cytidine Deaminase (AID): UDG Counterscreen signal (AID 1347427). Summed up:
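Counterscreen read of UDG activity (2 U/mL, 4/3x) in the FRET deamination format with AID (1 uM, 4/3x), DJC20/DJC23 substrates (250 nM, 4x), 4 h at room temperature. NaOH stop, fluorescence at 560 ex/665 em.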

Assay [7] is described as follows: qHTS to identify inhibitors of the type 1 interferon - major histocompatibility complex class I in skeletal muscle: primary screen against the NCATS Mechanism Interrogation Plate v5.0 (MIPE) Libary (AID 1347411). Note: nearly all actives have a fitted effect of over 65% in size. Summed up: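 Cells were genome-edited human myoblasts carrying a HiBit tag on endogenous HLA-B. They were treated with IFN-beta (4.0 ng/ml) and titrated compounds (top 46 uM) for 24 hrs before lytic HiBiT detection.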

Assay [8] addresses Protein phosphatase 1D (Homo sapiens) (UniProt O15297). The assay can be described thus: RapidFire Mass Spectrometry qHTS Assay for Modulators of WT P53-Induced Phosphatase 1 (WIP1) (AID 1347424).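 Note: amount of dephosphorylated VEPPL-S-QETFS peptide product formed by WIP1; series mostly up to about 63 µM.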 The method in brief: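 WIP1 (10 nM final) was preincubated 1 h at room temperature with compounds in Tris-HCl pH 7.5, 30 mM MgCl2, TCEP, EGTA, BSA; 2 uM VEPPL-pS-QETFS phosphopeptide was added for 5 min, quenched with formic acid, and dephosphorylated product quantified by RapidFire MS.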

In the case of `NC[C@H](O)c1ccc(O)c(O)c1`, the Potency in assay [1] is 10.2 µM (active) and 11.9 µM (active). The Potency result in assay [2] is “inactive”. Moreover, the outcome in assay [3], in assay [4], in assay [5] and in assay [6] was inactive.

In the case of `CCC(C)(C)C(=O)O[C@H]1C[C@@H](C)C=C2C=C[C@H](C)[C@H](CC[C@@H]3C[C@@H](O)CC(=O)O3)[C@H]21`, the Potency entry in assay [1], in assay [7] and in assay [8] was “inactive” in each case. In assay [3], the result was inactive.

As to `CC(C)(C)OC(=O)CN(Cc1ccc(Cl)cc1)Cc1ccc([N+](=O)[O-])s1`, the Potency entry in assay [1] and in assay [7] was “inactive” throughout.

For the compound `Nc1cccc(S(=O)(=O)N2CCCN(S(=O)(=O)c3ccc4c(c3)OCCO4)CC2)c1`, the Potency result in assay [1] and in assay [7] was “inactive” throughout.
